“And” between values parts separate entries of the source, which are not always exact repeats. Equal entries are not always repeated. Screen size: about 5,500 compounds; about 2,000 (36%) were called active. Roughly 18% stayed inconclusive and do not appear here. No stated cut-off is given here; in the data, active means normalized growth mostly below about 0.91 (no sharp cut-off); inconclusive means no clear call, values can overlap the other calls; inactive means mostly above about 0.92. Some of the results follow.
Assay: chemical genetic growth profiling, strain panel (AID 1159580);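 further: tested at 20 µM; growth read once vehicle control cultures reached saturation at 30 °C; 1 = growth at the plate median or of vehicle wells; lower values mean less growth of the strain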
Details: S. cerevisiae deletion strains, growth OD

Measured: normalized growth

OC(c1cc(C(F)(F)F)nc2c(C(F)(F)F)cccc12)C1CCCCN1 (stereo not drawn)
inactive: locus YAL021C, strain ccr4, hits give low values 0.995 | locus YAL026C, strain drs2, hits give low values 0.972 | locus YAL030W, strain snc1, hits give low values 1.02 | locus YBL061C, strain skt5, hits give low values 1.01 | locus YBR009C, strain hhf1, hits give low values 1.01 | locus YBR021W, strain FUR4, hits give low values 0.965 | locus YBR023C, strain chs3, hits give low values 1 | locus YBR171W, strain sec66, hits give low values 1.02 | locus YBR229C, strain ROT2, hits give low values 0.988 | locus YBR231C, strain swc5, hits give low values 1.01 | locus YBR279W, strain paf1, hits give low values 1.02 | locus YCL011C, strain gbp2, hits give low values 1.01 | locus YCL016C, strain dcc1, hits give low values 1 | locus YCL029C, strain bik1, hits give low values 0.999 | locus YCL069W, strain vba3, hits give low values 0.999 | locus YCR088W, strain abp1, hits give low values 1.01 | locus YDL005C, strain med2, hits give low values 1.01 | locus YDL035C, strain GPR1, hits give low values 0.968 | locus YDL040C, strain nat1, hits give low values 1.02 | locus YDL074C, strain BRE1, hits give low values 0.945 | locus YDL101C, strain DUN1, hits give low values 0.993 | locus YDL134C, strain PPH21, hits give low values 0.966 | locus YDL185W, strain tfp1, hits give low values 0.979 | locus YDL192W, strain arf1, hits give low values 0.997 | locus YDR001C, strain nth1, hits give low values 1.01 | locus YDR069C, strain doa4, hits give low values 1.01 | locus YDR101C, strain arx1, hits give low values 0.993 | locus YDR137W, strain rgp1, hits give low values 1.12 | locus YDR150W, strain NUM1, hits give low values 0.995 | locus YDR159W, strain sac3, hits give low values 0.999 | locus YDR162C, strain NBP2, hits give low values 0.969 | locus YDR195W, strain ref2 1.02 | locus YDR297W, strain sur2, hits give low values 1.01 | locus YDR318W, strain mcm21, hits give low values 0.988 | locus YDR334W, strain swr1, hits give low values 1.01 | locus YDR335W, strain msn5, hits give low values 1.01 | locus YDR388W, hits give low values 0.995 | locus YDR392W, strain spt3, hits give low values 0.997 | locus YDR502C, strain sam2, hits give low values 0.987 | locus YEL003W, strain gim4, hits give low values 1.02 | locus YEL037C, strain rad23, hits give low values 1.02 | locus YEL061C, strain CIN8 (second series), hits give low values 1 | locus YEL061C, strain CIN8, hits give low values 0.994 | locus YER015W, strain faa2, hits give low values 1.01 | locus YER016W, strain bim1, hits give low values 1.01 | locus YER110C, hits give low values 0.996 | locus YER111C, strain swi4, hits give low values 1.01 | locus YER155C, strain BEM2 (second series), hits give low values 1.02 | locus YER155C, strain BEM2, hits give low values 0.997 | locus YER167W, strain BCK2, hits give low values 0.971 | locus YFR010W, strain ubp6, hits give low values 1 | locus YGL078C, strain dbp3, hits give low values 0.985 | locus YGL086W, strain mad1, hits give low values 0.988 | locus YGL167C, strain pmr1, hits give low values 1.02 | locus YGL173C, strain kem1, hits give low values 1.02 | locus YGL227W, strain vid30, hits give low values 1 | locus YGL240W, strain doc1, hits give low values 1.03 | locus YGL248W, strain PDE1, hits give low values 0.997 | locus YGL253W, strain hxk2, hits give low values 1 | locus YGR078C, strain PAC10, hits give low values 0.98 | locus YGR135W, strain pre9, hits give low values 0.973 | locus YGR229C, strain SMI1, hits give low values 0.95 | locus YGR252W, strain gcn5, hits give low values 0.922 | locus YHR013C, strain ard1, hits give low values 1 | locus YHR027C, strain rpn1, hits give low values 1.02 | locus YHR030C, strain SLT2, hits give low values 0.994 and 0.969 | locus YHR079C, strain IRE1 (second series), hits give low values 0.985 | locus YHR079C, strain IRE1, hits give low values 0.984 | locus YHR094C, strain hxt1, hits give low values 0.988 | locus YHR129C, strain ARP1, hits give low values 0.99 | locus YHR142W, strain chs7, hits give low values 0.984 | locus YHR200W, strain rpn10, hits give low values 0.996 | locus YIL066C, strain RNR3, hits give low values 0.973 | locus YIL073C, strain SPO22, hits give low values 0.979 | locus YIL125W, strain kgd1, hits give low values 0.995 | locus YIR030C, strain dcg1, hits give low values 0.99 | locus YJL092W, strain hpr5, hits give low values 1.01 | locus YJL095W, strain BCK1 (second series), hits give low values 1 | locus YJL095W, strain BCK1, hits give low values 0.969 and 0.948 | locus YJL115W, strain asf1, hits give low values 1.01 | locus YJL129C, strain trk1, hits give low values 1.02 | locus YJL134W, strain LCB3, hits give low values 0.993 | locus YJL154C, strain vps35, hits give low values 1.01 | locus YJL164C, strain tpk1, hits give low values 0.986 | locus YJL166W, strain qcr8, hits give low values 1.02 | locus YJL168C, strain set2, hits give low values 0.99 | locus YJL187C, strain SWE1 (second series), hits give low values 0.991 | locus YJR043C, strain POL32, hits give low values 0.979
